Screening results from PubChem BioAssay.
Most compounds without a hit are left out; they make up all but 2.4% or so of the library.
Pol kappa inh-1: blocks human DNA polymerase kappa activity; Q9UBT6; purified Pol kappa, fluorescent DNA synthesis assay, 10 min; Potency, µM (doses to about 107 µM), without a hit: top-dose activity, negative = inhibition, hits mostly inhibitors; hit rate 0.53% among 400,000; also: potency is read from the fitted curve at half-maximal effect; % is scaled to controls: 0 for no effect and ±100 for the full control effect
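Kinetic fluorescence screen: compound preincubated 15 min RT with 10 nM enzyme; 50 nM substrate (final) initiates; reads at 0/10 min.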
Pol beta inh-1: inhibitors of human DNA polymerase beta; hit rate 1.3% among 340,000; Potency, µM (top dose mostly 114 µM), inactives show at the highest dose activity change, negative = inhibition, hits mostly inhibitors; Pol beta primer extension/strand displacement, fluorescence kinetic; also: potency is read from the fitted curve at half-maximal effect; % is scaled to controls: 0 for no effect and ±100 for the full control effect
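Human Pol beta at 10 nM; strand-displacement substrate 50 nM final. Compound exposure 15 min at room temperature before start, reaction 10 min at room temperature.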
GLS inhibitor: inhibitors of human glutaminase (GLS); O94925; GLS enzymatic activity, qHTS titration; Potency, µM (series often up to 45.5 µM), for the others: at the highest dose activity change, negative = inhibition, actives largely listed as inhibitors; hit rate 0.21% among 410,000; AID 624170; also: potency is read from the fitted curve at half-maximal effect; % is scaled to controls: 0 for no effect and ±100 for the full control effect
Target sequence (O94925 whole entry, looked up): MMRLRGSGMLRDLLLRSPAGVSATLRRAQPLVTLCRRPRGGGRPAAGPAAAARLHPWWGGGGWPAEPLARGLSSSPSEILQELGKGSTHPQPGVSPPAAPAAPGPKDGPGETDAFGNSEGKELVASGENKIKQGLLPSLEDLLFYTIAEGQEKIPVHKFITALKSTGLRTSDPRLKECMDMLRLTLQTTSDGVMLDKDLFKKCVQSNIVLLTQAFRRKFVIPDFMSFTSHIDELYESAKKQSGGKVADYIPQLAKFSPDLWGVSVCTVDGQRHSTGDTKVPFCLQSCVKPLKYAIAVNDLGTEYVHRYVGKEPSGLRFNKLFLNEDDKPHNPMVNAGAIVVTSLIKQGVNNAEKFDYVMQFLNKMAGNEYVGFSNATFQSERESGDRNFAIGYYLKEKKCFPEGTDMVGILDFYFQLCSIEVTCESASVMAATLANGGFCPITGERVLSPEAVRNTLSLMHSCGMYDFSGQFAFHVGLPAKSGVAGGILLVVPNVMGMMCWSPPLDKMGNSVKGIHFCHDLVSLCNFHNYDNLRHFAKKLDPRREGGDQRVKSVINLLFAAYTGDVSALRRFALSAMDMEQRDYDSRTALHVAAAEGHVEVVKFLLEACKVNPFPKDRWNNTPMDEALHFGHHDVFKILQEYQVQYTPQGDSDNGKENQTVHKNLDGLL
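hKGA in 45 mM KH2PO4 (pH 8.2), 0.02% Tween-20 with compound, then 1mM L-Glutamine (stock as added) plus glutamate oxidase/HRP/Amplex red coupling mix. Fluorescence read initially and after 30 min at RT; signal change reflects glutamate formation.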
APEX1 inh: inhibitors of human APE1 endonuclease; P27695; Potency, µM (highest dose often 65.8 µM), for inactives: top-dose activity change, negative = inhibition, usual class: inhibitors; hit rate 0.35% among 350,000; recombinant APE1, TAMRA/BHQ-2 abasic DNA cleavage fluorescence;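 also: potency is read from the fitted curve at half-maximal effect; plate controls were vehicle for no effect and reference inhibitor for full effect; nearly all actives have a fitted effect of over 55% in size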
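Step 1: APE1 (0.75 nM) with compound, 15 min RT. Step 2: add 50 nM fluorophore/quencher THF duplex. Step 3: three fluorescence reads 60 s apart (525/598 nm); read 3 minus read 1 = reaction progress.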
POLI inh: DNA polymerase iota (human) inhibition | Q9UNA4 | hit rate 1% among 390,000 | Potency, µM (titrated, usually from 115 µM), for the others: at the top dose activity, negative = inhibition, most hits filed as inhibitors | Pol iota fluorescent replication assay, 10 min; also: potency is read from the fitted curve at half-maximal effect
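Pol iota at 10 nM preincubated 15 min with compounds at room temperature; reaction started with fluorescent substrate, 50 nM final. Fluorescence read kinetically at 0 and 10 min; buffer-only wells as negative control.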
Pol eta inh-1: DNA polymerase eta (human) inhibition. Q9Y253. recombinant Pol eta, fluorescent DNA replication assay. Potency, µM (top dose mostly 114 µM), for the others: top-dose activity change, negative = inhibition, hits mostly inhibitors. hit rate 1.2% among 390,000; also: potency is read from the fitted curve at half-maximal effect; % is scaled to controls: 0 for no effect and ±100 for the full control effect
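Fluorescent replication assay: 50 nM final substrate added after a 15 min room-temperature compound preincubation with 10 nM enzyme. Signal taken at 0 min and again at 10 min.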
Pol beta inh-2: Validate hits inhibiting human DNA polymerase beta. AID 540280. shares compounds with Pol beta inh-1. hit rate 87% among 250. Pol beta primer extension/strand displacement, fluorescence kinetic. Potency, µM, usual class: inhibitors; calls by dose curve; also: potency is read from the fitted curve at half-maximal effect
Klenow inh: counter-screen for DNA polymerase beta inhibitors: Klenow fragment inhibition; shares compounds with Pol beta inh-1; Klenow exo- polymerase counter-screen, fluorescent DNA substrate; activity change, negative = inhibition, % at 57.1 µM; 250 tested, under 10 active
HIV RT inh: counter-screen for DNA polymerase beta inhibitors: HIV-1 RT inhibition; AID 540301; 250 tested, under 10 active; shares compounds with Pol beta inh-1; activity % (negative = inhibition, positive = activation), % at 57.1 µM; HIV-1 RT polymerase activity, counter-screen
POLB inh gel: validation of human DNA polymerase beta inhibitors; inhibition, % at 10 µM; radiolabeled primer extension gel assay, phosphorimager; hit rate 91% among 110; AID 540325; shares compounds with Pol beta inh-1;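 active = inhibition at 10 µM of 30% or more; inconclusive = no clear call, values can overlap the other calls; inactive = inhibition at 10 µM under 30%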
PGK validate: validation of Trypanosoma brucei phosphoglycerate kinase inhibitors | shares compounds with Pol kappa inh-1 | TbPGK coupled GAPDH assay, Kinase-Glo luminescence | Potency, µM (series often up to 57.5 µM), for inactives: at the highest dose activity change, negative = inhibition, hits mostly inhibitors | hit rate 79% among 500 | AID 686980; also: potency is read from the fitted curve at half-maximal effect; % is scaled to controls: 0 for no effect and ±100 for the full control effect; nearly all actives have a fitted effect of over 65% in size
POLI cherry-pick: Human Pol iota inhibitor confirmatory assay. shares compounds with Pol kappa inh-1. AID 720496. Potency, µM, actives largely listed as inhibitors. Pol iota primer extension, TAMRA/BHQ fluorescence. hit rate 77% among 1,500; also: potency is read from the fitted curve at half-maximal effect
Pol kappa inh-2: Pol kappa (human) inhibition, cherry-pick confirmation; shares compounds with Pol eta inh-1; purified Pol-kappa, fluorescent strand-displacement substrate; Potency, µM, actives largely listed as inhibitors; hit rate 76% among 920; also: potency is read from the fitted curve at half-maximal effect
Pol eta inh-2: confirmation of human DNA polymerase eta inhibitors | Potency, µM, most hits filed as inhibitors | hit rate 64% among 2,600 | shares compounds with Pol eta inh-1 | Pol eta primer extension, TAMRA/BHQ fluorescence, 10 min; also: potency is read from the fitted curve at half-maximal effect
* marks the source's active call; other numbers are inactive results; ? = inconclusive; . = not tested or not shown; [ ] = remark or other dose. Unless noted, calls follow the shape of the dose curve; as a rule, active = well fitted curve in the direction sought with a large enough effect; inconclusive = small, poorly fitted or top-dose-only effect, or another doubt; inactive = no such curve, though single readings can be large; an effect the other way counts as inactive or inconclusive.

SMILES | Pol kappa inh-1 | Pol beta inh-1 | GLS inhibitor | APEX1 inh | POLI inh | Pol eta inh-1 | Pol beta inh-2 | Klenow inh | HIV RT inh | others
O=C(Nc1cccc(-c2cn3ccccc3n2)c1)c1cc2ccccc2oc1=O | -17% | 4µM* | -5% | -1% | ? | ? | 5.6* | 28 | 48 | POLI cherry-pick=?
COCCn1c(SC(C)C(=O)NCC2CCCO2)nc2sc3c(c2c1=O)CCC3 (stereo unspecified) | -2% | . | 12% | -3% | ? | ? | . | . | . | Pol eta inh-2=?
C=CCn1c(SCC(=O)Nc2ccc(-c3nc4ccc(C)cc4s3)cc2)nnc1-c1ccccc1 | -33% | 6.3µM* | -8% | -8% | 56µM* | ? | 20* | -1 | 53 | POLB inh gel=60*;POLI cherry-pick=67*;Pol eta inh-2=?
O=c1[nH]c(Nc2ccccn2)cc2ccccc12 | -5% | . | 0% | . | ? | ? | . | . | .
c1coc(-c2nnc3sc(Cc4cccs4)nn23)c1 | 20µM* | 13µM* | 9% | 25µM* | 7.9µM* | 28µM* | 22* | -10 | 38 | POLB inh gel=36*;POLI cherry-pick=?;Pol eta inh-2=?
Cc1cc(C)n2c(SC/C(O)=C(\C#N)c3nc4ccccc4[nH]3)nnc2n1 | 45µM* | 18µM* | -16% | ? | 11µM* | 3.2µM* | 35* | 5 | -4 | POLB inh gel=100*;Pol eta inh-2=76*
O=C(CCCN1C(=O)/C(=C\c2ccccc2)SC1=S)Nc1ccc(O)cc1C(=O)O | 5% | 5% | 31% | -25% | 28% | -24% | . | . | .
Cc1ccc(/C=c2\sc3n(c2=O)CN(c2cccc(Br)c2)CN=3)o1 | -7% | 10% | 10% | -2% | 13% | ? | . | . | .
O=C(c1cccnc1)N1CCN(c2ccc([N+](=O)[O-])cc2Cl)CC1 | -7%[60.1 µM] | 4% | 6% | 3% | 18% | -8% | . | . | .
CC(=O)c1c(C)[nH]c(C(=O)Nc2cccc(S(=O)(=O)N3CCCCC3)c2)c1C | -8% | . | -6% | 12% | 3% | -17% | . | . | .
COc1ccc(OC)c(NC(=O)CSc2nc(-c3ccccc3C)nc3cc(=O)[nH]n23)c1 | -3% | 4% | 14% | . | 11% | -22% | . | . | .
O=C(O)CSc1nc2sc3c(c2c(=O)n1Cc1ccccc1)CCCCC3 | -5% | 0% | -2% | 21% | 37% | -12% | . | . | .
Cc1ccsc1/C=C1/C(=O)NN(c2ccccc2)C1=O | -5% | 0% | -13% | -8% | ? | -6% | . | . | .
CC(C)C(NC(=O)OCc1ccccc1)C(=O)OCC(=O)NCc1ccco1 (stereo unspecified) | ? | 20µM* | -4% | 5% | ? | 8.9µM* | ? | -20 | 8 | POLB inh gel=84*
Oc1ccc(Br)cc1CNc1cccc2cccnc12 | -6% | -10% | 34% | 9% | 29% | ? | . | . | .
Cc1nc(C)c(C(=O)Nc2ncc([N+](=O)[O-])s2)o1 | ? | 16µM* | -5% | ? | 18µM* | 8.9µM* | 35* | -5 | -15 | POLB inh gel=100*;Pol kappa inh-2=30*;Pol eta inh-2=?
O=C(Cn1cnc2scc(-c3cccc([N+](=O)[O-])c3)c2c1=O)NCc1ccco1 | 79µM* | 10µM* | 0% | ? | 20µM* | 20µM* | 16* | -12 | ? | POLI cherry-pick=47*;Pol kappa inh-2=47*;Pol eta inh-2=60*
CCc1ccc(-n2cccc2/C=C2/C(=N)N3C(=NC2=O)SN=C3S(C)(=O)=O)cc1 | 79µM* | 6.3µM* | -1% | ? | ? | 20µM* | 32* | -30 | ? | POLB inh gel=73*;POLI cherry-pick=?;Pol kappa inh-2=67*;Pol eta inh-2=48*
CCCCCCc1cc2cc(-c3nnc(-c4ccccc4OC)o3)c(=O)oc2cc1O | 20µM* | 14µM* | 0% | ? | ? | 8.9µM* | 7.1* | -21 | 9 | PGK validate=10µM*
COc1ccc(/C=N\NC(=O)c2c(C)nc3ccc(Br)cn23)cc1 | -33% | ? | 2% | 7% | ? | ? | . | . | . | POLI cherry-pick=?
CC(=O)NC12CC3CC(C1)CC(C(=O)OCC(=O)Nc1ncc(Cl)c(C)c1Cl)(C3)C2 | -35% | ? | -2% | 2% | ? | ? | . | . | . | Pol eta inh-2=?
Cc1cc2[nH]c(=O)c(=O)[nH]c2cc1S(=O)(=O)N1CCN(c2cccc(C)c2C)CC1 | ? | 11µM* | 1% | -33% | ? | ? | 28* | -4 | 12 | POLB inh gel=73*
C#CCn1c(=NC(=O)c2cccs2)sc2cccc(OC)c21 | -12% | 20µM* | -10% | -3% | ? | ? | 32* | -9 | 43 | POLB inh gel=77*
Cc1nnc(-c2cccc(C(F)(F)F)c2)nc1N1CCOCC1 | -1% | 17% | 11% | 4% | 65% | -14% | . | . | .
O=C(CSc1ccsc1[N+](=O)[O-])N1CCN(c2ccc(Cl)cc2)CC1 | ? | 14µM* | -14% | ? | 28µM* | 28µM* | 40* | -27 | 62 | Pol eta inh-2=?
CCOC(=O)c1sc(NC(=O)CSc2nc3ccccc3o2)c(C(=O)OCC)c1C | -20% | 8% | 2% | 4% | 7% | -12% | . | . | .
Nc1ncnc2c1ncn2[C@@H]1O[C@H](C(=O)N2CCC[C@@H]2C(=O)OCc2ccccc2)[C@@H](O)[C@H]1O | . | . | 10% | . | . | . | . | . | .
COc1cc(OC)cc(C(=O)N2CCN(Cc3ccccc3Br)CC2)c1 | -2% | 20% | 6% | -1% | 23% | -15% | . | . | .
CC(C)(C)NC(=O)CSc1nnc(SCC(=O)NC(C)(C)C)s1 | 5% | 38% | -9% | 13% | 21% | -20% | . | . | .
